Assay [1] concerns the target Acetylcholinesterase (Homo sapiens) (UniProt P22303). Description: Acetylcholinesterase (AChE) small molecule antagonists: colormetric cell-based qHTS assay (AID 1347395). Also: nearly all actives have a fitted effect of over 30% in size. Also: potency is read from the fitted curve at half-maximal effect. The method in brief:
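Colorimetric readout: DTNB quantifies thiocholine from acetylthiocholine hydrolysed by endogenous AChE of SH-SY5Y cells (2,000/well, plated overnight). Compound pretreatment 30 min, substrate incubation 90 min, both 37 C.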
On the technique in general: qHTS replaces the single test concentration by a dilution series.

Assay [2] has the same target. Description: Acetylcholinesterase (AChE) small molecule antagonists: enzyme-based qHTS assay (AID 1347397). Also: nearly all actives have a fitted effect of over 55% in size. Also: potency is read from the fitted curve at half-maximal effect. The following applies: Potency: AChE enzyme activity inhibition; outcome: AChE enzyme activity inhibition. In short, it runs like this: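 Recombinant human AChE, dispensed at 50 mU/mL, was preincubated with Tox21 10K compounds or DMSO vehicle for 30 min at room temperature. DTNB plus acetylthiocholine was then added, and thiocholine was measured colorimetrically after a further 10 min.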

Assay [3] shares this target. Description: Acetylcholinesterase (AChE) small molecule antagonists: fluorescence cell-based qHTS assay (AID 1347398). Also: nearly all actives have a fitted effect of over 50% in size. Also: potency is read from the fitted curve at half-maximal effect. To be noted: Potency: AChE activity; outcome: AChE activity. The method in brief:
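Human SH-SY5Y cells were plated overnight at 37 C, exposed to compound for 30 min at 37 C, 5% CO2, then given acetylthiocholine plus Thiolite Green for 40 min at room temperature; thiocholine fluorescence (Ex/Em 490/520 nm) reports endogenous AChE activity.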

Assay [4] has the same target. Description: Acetylcholinesterase (AChE) small molecule antagonists: enzyme-based qHTS assay with human liver microsomes (AID 1347399). Also: nearly all actives have a fitted effect of over 60% in size. To be noted: Potency: qHTS inhibition; outcome: qHTS inhibition. The method in brief: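 Recombinant human AChE (50 mU/mL in the enzyme mix) and human liver microsomes (0.25 mg/mL final) were preincubated with compound and NADPH (0.25 mg/mL final) for 30 min at 37 C. Acetylthiocholine/DTNB was then added; thiocholine was read colorimetrically after 10 min at room temperature.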

Unmarked numbers belong to inactive results. Records with an inconclusive call do not appear. Active and inactive are the calls of the source. Calls follow the shape of the full dose curve.
% is scaled to controls: 0 for no effect and ±100 for the full control effect.

Chain of Acetylcholinesterase (Homo sapiens) (P22303 whole entry, looked up): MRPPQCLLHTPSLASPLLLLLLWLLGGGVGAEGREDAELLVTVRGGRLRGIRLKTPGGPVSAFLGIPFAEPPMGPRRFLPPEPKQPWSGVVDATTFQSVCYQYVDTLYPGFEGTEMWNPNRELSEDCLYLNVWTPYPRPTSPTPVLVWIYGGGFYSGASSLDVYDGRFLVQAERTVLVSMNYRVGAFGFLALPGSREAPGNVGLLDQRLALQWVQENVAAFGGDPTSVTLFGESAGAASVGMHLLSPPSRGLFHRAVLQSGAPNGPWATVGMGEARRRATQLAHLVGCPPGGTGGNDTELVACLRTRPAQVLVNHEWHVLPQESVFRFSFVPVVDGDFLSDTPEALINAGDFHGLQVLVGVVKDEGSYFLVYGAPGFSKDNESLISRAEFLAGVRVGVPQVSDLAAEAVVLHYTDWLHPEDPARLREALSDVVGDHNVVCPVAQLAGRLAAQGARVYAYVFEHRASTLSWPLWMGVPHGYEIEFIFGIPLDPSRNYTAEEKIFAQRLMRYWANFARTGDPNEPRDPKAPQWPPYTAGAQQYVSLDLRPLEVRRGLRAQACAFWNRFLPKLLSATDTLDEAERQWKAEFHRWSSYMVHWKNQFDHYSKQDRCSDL

Consider `C[N+]1(CC2COC(c3ccccc3)(c3ccccc3)O2)CCCCC1` (stereo not given), for which the activity, negative = inhibition in assay [1] was -0.268% [at 23.6 µM]. The values for the activity change, negative = inhibition in assay [2], in assay [3] and in assay [4] were 0.437% [at 23.6 µM], -6.49% [at 23.8 µM] and 4.03% [at 23.6 µM], respectively.
With `CC(=O)O[C@@]12CO[C@@H]1C[C@H](O)[C@@]1(C)C(=O)[C@H](O)C3=C(C)[C@@H](OC(=O)[C@H](O)[C@@H](NC(=O)OC(C)(C)C)c4ccccc4)C[C@@](O)([C@@H](OC(=O)c4ccccc4)[C@H]21)C3(C)C`, the Potency entry in assay [1], in assay [2], in assay [3] and in assay [4] was “inactive” in each case.
As for `COc1cc(S(=O)(=O)Nc2ccccc2)c(OC)cc1N`, the Potency entry in assay [1], in assay [2], in assay [3] and in assay [4] was “inactive” throughout.
With `CC(=O)OCC(=O)[C@@]1(O)[C@H](C)C[C@H]2[C@@H]3CCC4=CC(=O)C=C[C@]4(C)[C@@]3(F)[C@@H](O)C[C@@]21C`, the Potency result in assay [1], in assay [2], in assay [3] and in assay [4] was “inactive” in each case.
In the case of `C[Si]1(C)O[Si](C)(C)O[Si](C)(C)O[Si](C)(C)O1`, the Potency entry in assay [1], in assay [2], in assay [3] and in assay [4] was “inactive” throughout.
On to `C[C@]12CCC(=O)C=C1C=C[C@@H]1[C@@H]2CC[C@@]2(C)[C@H]1CC[C@@]21CCC(=O)O1`, for which the Potency entry in assay [1], in assay [2], in assay [3] and in assay [4] was “inactive” in each case.
`OCCOCCOCCOCCO`: the Potency result in assay [1], in assay [2], in assay [3] and in assay [4] was “inactive” throughout.
In the case of `CN1C(=O)c2ccccc2C1=O`, the Potency entry in assay [1], in assay [2], in assay [3] and in assay [4] was “inactive” each time.
With `c1cc(CN2CCCCC2)cc(OCCCNc2nc3ccccc3s2)c1`, the Potency was 15.5 µM (active) in assay [1], 27.5 µM (active) in assay [2] and 13.8 µM (active) in assay [3]. Besides, the Potency result in assay [4] is “inactive”.
On the same counts, the results for `O=C(O)CCc1ccccc1` are “inactive”, “inactive”, “inactive” and “inactive”.
Consider `c1cc2ccc3ccc4ccc5cccc6c(c1)c2c3c4c56`, for which, in assay [1], the activity, negative = inhibition was 3.35% [at 4.07 µM]. For the same compound, the activity change, negative = inhibition was 0.28% [at 4.07 µM] in assay [2], 9.19% [at 3.98 µM] in assay [3] and 0.324% [at 4.07 µM] in assay [4].
Consider `c1cc[c]([Bi]([c]2ccccc2)[c]2ccccc2)cc1`, for which the Potency entry in assay [1], in assay [2], in assay [3] and in assay [4] was “inactive” throughout.
In the case of `CN(C)CCC(c1ccccc1)c1ccccn1` (stereo not given), the Potency result in assay [1], in assay [2], in assay [3] and in assay [4] was “inactive” each time.
Turning to `NC(=O)c1cccc([N+](=O)[O-])c1`, the Potency result in assay [1], in assay [2], in assay [3] and in assay [4] was “inactive” throughout.
Turning to `O=C(Nc1ccc(Cl)cc1)Nc1ccc(Cl)c(Cl)c1`, the Potency result in assay [1], in assay [2], in assay [3] and in assay [4] was “inactive” in each case.
In the case of `CC(=O)Nc1ccc(OC(=O)c2ccccc2OC(C)=O)cc1`, the Potency result in assay [1], in assay [2], in assay [3] and in assay [4] was “inactive” in each case.
Turning to `OC12N=C(c3ccccc3)SC1Cc1cc(Cl)ccc12` (stereo not given), the Potency result in assay [1], in assay [2], in assay [3] and in assay [4] was “inactive” throughout.
As to `NNC(=O)c1cccc(C(=O)NN)c1`, the Potency result in assay [1], in assay [2], in assay [3] and in assay [4] was “inactive” throughout.
`CCOC(C)=O`: the Potency result in assay [1], in assay [2], in assay [3] and in assay [4] was “inactive” in each case.
With `CCCCC(CC)CO` (stereo not given), the Potency entry in assay [1], in assay [2], in assay [3] and in assay [4] was “inactive” in each case.
For `CCOC(=O)CC(=O)c1ccccc1`, the Potency entry in assay [1], in assay [2], in assay [3] and in assay [4] was “inactive” each time.
For `C=C[Si](OC(=C)C)(OC(=C)C)OC(=C)C`, the Potency entry in assay [1], in assay [2], in assay [3] and in assay [4] was “inactive” each time.
Take `CC(NN)c1ccccc1` (stereo not given): in assay [1], the activity, negative = inhibition is 1.5% [at 23.6 µM]. Moreover, the results for the activity change, negative = inhibition in assay [2], in assay [3] and in assay [4] were 0.277% [at 23.6 µM], 0.294% [at 23.8 µM] and 1.27% [at 23.6 µM], respectively.
For `Nc1ccc(S(=O)(=O)NCc2ccccc2)cc1`, the Potency entry in assay [1], in assay [2], in assay [3] and in assay [4] was “inactive” throughout.
As for `O=C(OCc1ccccc1)c1ccccc1`, the Potency entry in assay [1], in assay [2], in assay [3] and in assay [4] was “inactive” each time.
With `O=C(/C=C/C=C/c1ccc2c(c1)OCO2)N1CCCCC1`, the Potency result in assay [1], in assay [2], in assay [3] and in assay [4] was “inactive” each time.
For the compound `CCCCC(CC)COCCC#N` (stereo not given), the Potency result in assay [1], in assay [2], in assay [3] and in assay [4] was “inactive” throughout.
As to `CCCCCCCCCCOC(C)=O`, the Potency entry in assay [1], in assay [2], in assay [3] and in assay [4] was “inactive” in each case.
In the case of `O=C=NCc1cccc(CN=C=O)c1`, in assay [1], the activity, negative = inhibition is -0.545% [at 23.6 µM]. Further, the activity change, negative = inhibition in assay [2] was 0.393% [at 23.6 µM]; in assay [3], -0.0492% [at 23.8 µM]; in assay [4], 0.648% [at 23.6 µM].
For the compound `C=CC(C)(O)CC/C=C(/C)CCC=C(C)C` (stereo not given), the Potency result in assay [1], in assay [2], in assay [3] and in assay [4] was “inactive” throughout.

These data come from PubChem BioAssay (Tox21).
